Source: PubChem (National Center for Advancing Translational Sciences (NCATS))
JMJD2A Tudor inh: JMJD2A Tudor domain (human) inhibition; AID 504339; AlphaScreen JMJD2A-Tudor / H3K4me3 peptide binding; hit rate 4.4% among 390,000; O75164; Potency, µM (top dose mostly 114 µM), for inactives: at the highest dose activity change, negative = inhibition, hits mostly inhibitors; note: % is set by controls: 0 for no effect and ±100 for the full control effect; nearly all actives have a fitted effect of over 50% in size
Target sequence (O75164 whole entry, looked up, the tested form may be a part): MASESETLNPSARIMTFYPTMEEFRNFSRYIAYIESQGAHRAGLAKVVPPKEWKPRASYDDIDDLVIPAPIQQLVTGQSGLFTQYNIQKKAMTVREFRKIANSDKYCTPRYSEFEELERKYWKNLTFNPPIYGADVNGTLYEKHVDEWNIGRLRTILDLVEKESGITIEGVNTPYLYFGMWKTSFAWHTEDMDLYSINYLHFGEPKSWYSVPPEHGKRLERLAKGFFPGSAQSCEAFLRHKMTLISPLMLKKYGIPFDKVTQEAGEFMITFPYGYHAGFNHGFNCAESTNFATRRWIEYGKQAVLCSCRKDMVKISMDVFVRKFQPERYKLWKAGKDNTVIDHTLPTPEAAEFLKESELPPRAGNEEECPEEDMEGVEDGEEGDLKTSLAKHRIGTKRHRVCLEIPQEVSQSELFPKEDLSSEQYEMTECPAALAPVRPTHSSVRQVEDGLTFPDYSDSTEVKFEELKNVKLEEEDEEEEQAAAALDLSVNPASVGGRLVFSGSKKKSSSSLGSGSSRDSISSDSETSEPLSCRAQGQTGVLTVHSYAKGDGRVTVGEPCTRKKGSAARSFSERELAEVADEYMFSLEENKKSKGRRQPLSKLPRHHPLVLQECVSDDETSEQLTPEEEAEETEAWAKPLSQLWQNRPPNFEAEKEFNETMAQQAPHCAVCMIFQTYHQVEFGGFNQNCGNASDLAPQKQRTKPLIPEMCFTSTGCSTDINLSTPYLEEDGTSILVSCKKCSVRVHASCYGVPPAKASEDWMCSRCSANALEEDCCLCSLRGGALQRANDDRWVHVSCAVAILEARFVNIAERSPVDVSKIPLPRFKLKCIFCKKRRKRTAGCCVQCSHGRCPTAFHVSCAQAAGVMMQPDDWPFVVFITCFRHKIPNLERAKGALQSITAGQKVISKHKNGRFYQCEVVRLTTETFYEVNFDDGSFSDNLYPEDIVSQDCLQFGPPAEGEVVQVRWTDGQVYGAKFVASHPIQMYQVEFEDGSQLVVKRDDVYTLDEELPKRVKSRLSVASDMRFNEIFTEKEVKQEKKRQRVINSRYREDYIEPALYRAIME
G9a inh: inhibitors of human histone lysine methyltransferase G9a; Q96KQ7; G9a H3K9 monomethylation, AlphaScreen, 2 h; Potency, µM (doses to about 102 µM), inactives show at the highest dose activity, negative = inhibition, actives largely listed as inhibitors; hit rate 8.8% among 350,000; note: % is set by controls: 0 for no effect and ±100 for the full control effect; nearly all actives have a fitted effect of over 75% in size
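G9a (20 nM) was preincubated 15 min with compound, then reacted 2 h at room temperature with 500 nM biotin-H3K9 peptide and 20 µM SAM. Monomethyl-H3K9 detected by AlphaScreen using anti-H3K9me1 antibody.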
L3MBTL1 block: inhibitors of human L3MBTL1; Potency, µM (top dose mostly 57.1 µM), inactives show at the highest dose activity, negative = inhibition, most hits filed as inhibitors; AlphaScreen L3MBTL1–H3K9me1 peptide binding; hit rate 0.66% among 230,000; Q9Y468; note: % is set by controls: 0 for no effect and ±100 for the full control effect; nearly all actives have a fitted effect of over 60% in size
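First, the protein-peptide complex forms for 30 min at room temperature (L3MBTL1 50 nM, biotinylated H3K9me1 peptide 75 nM). Next, compounds are pin-transferred and incubated 30 min. Finally, AlphaScreen beads are added and read after 30 min.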
Sfp PPTase inh: blocks B. subtilis Sfp PPTase activity; Potency, µM, for the others: largest response in the series, negative = inhibition, hits mostly inhibitors; AID 1490; Q9F4F7; hit rate 3.5% among 310,000; Biochemical Sfp PPTase activity, qHTS;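 note: the enzyme is Sfp with the accession as filed and its product quenches rhodamine fluorescence; 0% = enzyme reaction without inhibitor and -100% = no enzyme wells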
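With Hepes-Na pH 7.6 buffer containing 10 mM MgCl2, Sfp (15 nM) modified BHQ-2-YbbR (12.5 uM) using rhodamine-CoA (5 uM). Two reads 30 minutes apart at 525/598 nm yielded each well's rate.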
BAZ2B block: BAZ2B (human) inhibition. AID 504333. hit rate 4.4% among 360,000. Potency, µM (top dose mostly 114 µM), for inactives: at the top dose activity change, negative = inhibition, most hits filed as inhibitors. AlphaScreen BAZ2B-H3K14Ac peptide displacement; note: % is set by controls: 0 for no effect and ±100 for the full control effect; nearly all actives have a fitted effect of over 60% in size
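Complex of BAZ2B and biotin-H3K14Ac (50 nM apiece) forms over 30 min at RT, then faces library compounds up to 110 uM for another 30 min; AlphaScreen beads added, 20 min dark incubation, luminescence read.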
HP1b chromo inh: inhibitors of HP1-beta chromodomain binding to methylated histone tails; P83916; AlphaScreen HP1-beta / biotin-H3K9me3 peptide binding; Potency, µM (titrated, usually from 114 µM), inactives show at the top dose activity change, negative = inhibition, usual class: inhibitors; hit rate 0.56% among 390,000; note: nearly all actives have a fitted effect of over 70% in size
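HP1-beta protein (50 nM final) preincubated 30 min at room temperature with biotinylated H3(1-18)K9me3 peptide (50 nM) in PBS pH 7.4, 0.01% Tween-20, then compound added for 30 min. AlphaScreen streptavidin donor/nickel chelate acceptor beads (10 ug/mL final), 30 min dark, luminescence read.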
Starred values were filed as active, the others as inactive; ! = not confirmed by another sample; [ ] = dose if it differs, or a comment. In the library only some 12% were active in any assay of this set; here they are far more common. Calls come from the whole dose curve; as a rule, active = well fitted curve in the direction sought with a large enough effect; inconclusive = small, poorly fitted or top-dose-only effect, or another doubt; inactive = no such curve, though single readings can be large; an effect the other way counts as inactive or inconclusive. Potency is the fitted concentration of half-maximal effect.

Cc1nnc(NC(=O)c2ccccc2NC(=O)c2ccccc2)s1 was read as JMJD2A Tudor inh -7%, G9a inh 50µM*, L3MBTL1 block 9%, Sfp PPTase inh -9%, BAZ2B block -17% and HP1b chromo inh 48%.
For CC1OCC23CC[C@@]4(C)CCC(C)(C)C[C@H]4[C@]2(C)CCC12C3CC[C@@]1(C)C2C(=O)CC(=O)[C@@H]1C (stereo not given in full) the results were Sfp PPTase inh 1%.
For COc1cccc(-c2nnc(SCC(=O)N3CCCC3=O)n2-c2ccccc2)c1 the results were JMJD2A Tudor inh -19%, G9a inh inconclusive, L3MBTL1 block 4%, Sfp PPTase inh -1%, BAZ2B block -2% and HP1b chromo inh 25%.
COc1ccc(N2CCN(S(=O)(=O)c3cccs3)CC2)cc1 was read as JMJD2A Tudor inh -34%, G9a inh 25µM*, L3MBTL1 block -4%, Sfp PPTase inh 2%, BAZ2B block -35% and HP1b chromo inh -9%.
Screening CCc1sc(-c2cc3cccc(OC)c3oc2=O)nc1-c1cc(C)ccc1C returned JMJD2A Tudor inh 37%[57.1 µM] and HP1b chromo inh 55%[57 µM].
CCC/C(O)=C1\C(=O)CC(C)(C)CC1=Nc1ccccc1O was read as JMJD2A Tudor inh inconclusive, G9a inh 3%, L3MBTL1 block -3%, Sfp PPTase inh 9%, BAZ2B block 0% and HP1b chromo inh -22%.
C/C(=C\c1ccccc1)CN1CCN(C(C)C)C(CCO)C1 (stereo not given) was read as JMJD2A Tudor inh -8%, G9a inh 4%, L3MBTL1 block -2%, Sfp PPTase inh 19%, BAZ2B block -8% and HP1b chromo inh 25%.
CC[C@H](C)[C@H](NC(=O)[C@H](Cc1ccc(O)cc1)NC(=O)[C@@H]1CCCN1C(=O)[C@H](CCCN=C(N)N)NC(=O)[C@H](CCCN=C(N)N)NC(=O)[C@@H]1CCCN1C(=O)[C@H](CCCCN)NC(=O)[C@H](CC(N)=O)NC(=O)[C@H](CCC(N)=O)NC(=O)[C@H](Cc1ccc(O)cc1)NC(=O)[C@H](CC(C)C)NC(=O)[C@@H]1CCC(=O)N1)C(=O)N[C@@H](CC(C)C)C(=O)O was read as Sfp PPTase inh 15%.
O=C(/C=C\c1ccccc1OC(=O)c1ccccc1F)c1cc2ccccc2o1 was read as JMJD2A Tudor inh -36%, G9a inh 45µM*, L3MBTL1 block -17%, Sfp PPTase inh inconclusive, BAZ2B block -31% and HP1b chromo inh -13%.
For COc1ccc(NC(=S)N(CCCN2CCCC2)Cc2cccn2Cc2ccc(Cl)cc2)cc1Cl the results were JMJD2A Tudor inh inconclusive, G9a inh 28µM*, Sfp PPTase inh 79µM*, BAZ2B block 28µM* and HP1b chromo inh -9%.
CN(/C=C/C(=C\C=[N+](C)c1ccccc1)OCCCS(=O)(=O)[O-])c1ccccc1 was read as JMJD2A Tudor inh -17%, L3MBTL1 block inconclusive, Sfp PPTase inh 79µM*, BAZ2B block 15% and HP1b chromo inh 8%.
Screening CCOc1cc(C(c2c(C)[nH][nH]c2=O)c2c(C)[nH][nH]c2=O)ccc1OC(=O)c1cccc([N+](=O)[O-])c1 returned JMJD2A Tudor inh inconclusive, G9a inh 3.5µM*, Sfp PPTase inh 1%, BAZ2B block -36% and HP1b chromo inh -14%.
Screening Cc1oc(-c2ccc(Cl)cc2)nc1CS(=O)CC(=O)N1CCN(c2cccc(C(F)(F)F)c2)CC1 (stereo not given) returned JMJD2A Tudor inh inconclusive, G9a inh inconclusive, BAZ2B block -5% and HP1b chromo inh 0%.
`COC(C)(C)CCCC(C)C/C=C/C(C)=C/C(=O)O` (stereo not given) gave G9a inh 30%[59 µM] and Sfp PPTase inh 8%.
For COc1ccc(-c2csc(=NCCO)n2-c2ccccc2)cc1 the results were JMJD2A Tudor inh inconclusive, G9a inh 50µM*, Sfp PPTase inh -7%, BAZ2B block 32µM* and HP1b chromo inh inconclusive.
CC(=O)N1CCc2cc(S(=O)(=O)Nc3ccc(C)c(C)c3)ccc21 was read as JMJD2A Tudor inh -6%.
COc1cccc(-c2cn3ncsc3n2)c1 was read as JMJD2A Tudor inh -25%, G9a inh -25%[59 µM], BAZ2B block inconclusive and HP1b chromo inh 16%.
Oc1ccc(/C=N/NC2=NCCCCC2)cc1 was read as JMJD2A Tudor inh -12%, G9a inh 40µM*, Sfp PPTase inh 5%, BAZ2B block 1% and HP1b chromo inh 32%.
`CN1CCC(C(=O)C(=O)O)C1=O` (stereo not given) gave JMJD2A Tudor inh 20µM* and HP1b chromo inh 71µM*.
`Cn1cnnc1SCC(=O)NN1C(=O)NC(C)(c2ccccc2)C1=O` (stereo not given) gave JMJD2A Tudor inh -11%, G9a inh 22µM*, L3MBTL1 block -1%, Sfp PPTase inh 5%, BAZ2B block -30% and HP1b chromo inh 26%.
Cc1cc(C)c2c(N=NN(C)C)[nH]nc2n1 was read as JMJD2A Tudor inh -6%, G9a inh 45µM*, L3MBTL1 block 3%, Sfp PPTase inh 0%, BAZ2B block 5% and HP1b chromo inh 31%.
`COc1ccc(N2C(=O)[C@@H]3[C@H](C2=O)[C@H](C(=O)c2ccc(OC(C)=O)cc2)N2N=CC=C[C@@H]32)cc1` gave G9a inh 3.5µM*, L3MBTL1 block -5%, Sfp PPTase inh -23% and BAZ2B block inconclusive.
Screening C=CCNc1oc(Cc2cccc3ccccc23)nc1C#N returned JMJD2A Tudor inh inconclusive, G9a inh 50µM*, Sfp PPTase inh -8%, BAZ2B block 50µM* and HP1b chromo inh 35%.
`Cc1cc(Br)ccc1N=C1NC(=O)CS1` gave JMJD2A Tudor inh -10%, G9a inh 20µM*, L3MBTL1 block -10%, Sfp PPTase inh 40µM*, BAZ2B block -22% and HP1b chromo inh -7%.
Screening CC(N)C12CC3CC(C1)CC(C(C)N)(C3)C2 (stereo not given) returned JMJD2A Tudor inh 7%, G9a inh 1%[12.7 µM], L3MBTL1 block 1%, Sfp PPTase inh 5%, BAZ2B block 12% and HP1b chromo inh 26%.
For Cc1cccc(NC(=S)NNC(=O)CCn2nc(C)c([N+](=O)[O-])c2C)c1 the results were JMJD2A Tudor inh -9%, G9a inh inconclusive, L3MBTL1 block -18%, Sfp PPTase inh -3%, BAZ2B block 2% and HP1b chromo inh 6%.
`Cc1ccc(NC(=O)N2CCC(NC(=O)c3cccc(C)c3)CC2)cc1` gave JMJD2A Tudor inh 40µM*, G9a inh 7.9µM*, Sfp PPTase inh -13%, BAZ2B block 50µM* and HP1b chromo inh inconclusive.
